In assay [1] the test system is Plasmodium falciparum Sir2 (PF13_0152, Sir2A). As to the kind of experiment: Plasmodium falciparum Sir2A binding compounds – biochemical, small-molecule microarray, 635 nm fluorescence, primary screen (AID 1098).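 Also: score merges spot fluorescence intensity with its signal-to-noise ratio.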 As to conditions: fluorescence 635 nm, higher = more signal.
Assay [2] in a line: probe aDKK1 binding to arrayed compounds – biochemical, biotinylated probe, 635/667 nm fluorescence, primary screen (AID 1099).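 Also: score merges 667nm spot fluorescence with signal to noise across triplicate slides.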 The following applies: small-molecule microarray, higher = more signal.
Assay [3] is described as follows: probe aCHRDL2 binding to arrayed compounds – biochemical, biotinylated probe, 635/667 nm fluorescence, primary screen (AID 1100). The following applies: small-molecule microarray, higher = more signal.
A short description of assay [4]: change in splice reporter luminescence, either direction, cell-based, HEK293, spliceosome inhibition project, primary screen (AID 1101).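 Also: HEK293 cells carrying a splicing-competent luciferase reporter gene; test concentration not given here.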 As to conditions: HEK293 splicing luciferase reporter, 24 h, higher = more signal, called active from +8 up or from −8 down. Background: In a reporter assay the amount or activity of a reporter protein is the signal.
The target in assay [5] is Fibroblast growth factor 10 (Homo sapiens) (UniProt O15520). Nature of the assay: compounds binding fibroblast growth factor 10 – biochemical, small-molecule microarray, 635 nm fluorescence, primary screen (AID 1102). The following applies: FGF10 binding, fluorescence 635 nm, higher = more signal.
Assay [6] relates to glycogen synthase kinase-3 (GSK3A per assay name; protocol says GSK3B). Nature of the assay: compounds binding glycogen synthase kinase-3 – biochemical, small-molecule microarray, 635 nm fluorescence, GSK3A, primary screen (AID 1103). Also: the record names both GSK3A and GSK3B. As to conditions: fluorescence 635 nm, higher = more signal.
Assay [7] concerns the target Epidermal growth factor receptor (Homo sapiens) (UniProt P00533). Nature of the assay: compounds binding epidermal growth factor receptor – biochemical, small-molecule microarray, 635 nm fluorescence, primary screen (AID 1104).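 Also: score merges 667 nm emission intensity with spot signal to noise over triplicate slides.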 The following applies: EGFR binding, higher = more signal.
The target in assay [8] is Follistatin-related protein 3 (Homo sapiens) (UniProt O95633). As to the kind of experiment: compounds binding follistatin-related protein 3 – biochemical, small-molecule microarray, 635 nm fluorescence, primary screen (AID 1105).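 Also: score merges emission near 667 nm and signal to noise per printed spot across three slides.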 The following applies: FSTL3 binding, higher = more signal.
Assay [9] concerns the target Dickkopf-related protein 1 (Homo sapiens) (UniProt O94907). Nature of the assay: small molecules binding DKK1 protein – biochemical, small-molecule microarray, 635 nm fluorescence scan, primary screen (AID 1106).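 Also: score merges emission near 667 nm with signal to noise over three replicate slides.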 As to conditions: higher = more signal.
For assay [10], the system named is Inhibin beta A chain (activin A). As to the kind of experiment: small molecules binding activin A – biochemical, small-molecule microarray, 635 nm fluorescence scan, primary screen (AID 1107).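 Also: mouse activin A protein probed at 4.33 µg/mL on printed slides; score merges bound-protein fluorescence near 667 nm with spot signal-to-noise.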 The following applies: INHBA, higher = more signal.
Assay [11] deals with Human papillomavirus type 1a protein E7 (residues 44-93). Nature of the assay: small molecules binding HPV E7 44-93 – biochemical, small-molecule microarray, residues 44-93, 635 nm fluorescence, primary screen (AID 1108).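 Also: E7 fragment applied at 1 µg/mL in TBST for 1 h at 4 C; score combines spot fluorescence with its signal to noise ratio.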 As to conditions: fluorescence 635 nm, higher = more signal.
Assay [12] can be described thus: hepatitis C replication reporter changes, two-sided – Huh7 cells, luciferase reporter, HCV replication inhibitor project, primary screen (AID 1109).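 Also: huh7 hepatoma cells harbouring a luciferase neomycin HCV replicon reporter; luciferase luminescence as measure of HCV replicon replication; test concentration not given here.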 The following applies: Huh7 HCV replicon luciferase reporter, 48 h; higher = more signal.
The target of assay [13] is Left-right determination factor 2 (Homo sapiens) (UniProt O00292). Nature of the assay: small molecules binding LEFTY2 protein – biochemical, small-molecule microarray, 635 nm fluorescence scan, primary screen (AID 1110). The following applies: higher = more signal.
Assay [14] concerns the target Calmodulin-1 (Homo sapiens) (UniProt P0DP23). Nature of the assay: small molecules binding calmodulin-1 with EGTA – biochemical, small-molecule microarray, Cy5-labelled CALM1, profiling panel (AID 1111).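 Also: labelled calmodulin applied in Tris saline Tween buffer holding calcium plus EGTA and DTT.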 The following applies: Cy5-CALM1 binding fluorescence, higher = more signal.
For assay [15] the target is unchanged. Nature of the assay: small molecules binding Ca-loaded calmodulin-1 – biochemical, small-molecule microarray, Cy5-labelled CALM1, plus calcium, artefact control for SMM control-protein annotation, profiling panel (AID 1112).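 Also: score merges spot fluorescence with signal to noise from triplicate slides.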 As to conditions: Cy5-CALM1 binding fluorescence, higher = more signal.
Assay [16] is described as follows: probe aWnt5a binding to arrayed compounds – biochemical, biotinylated probe, 635/667 nm fluorescence, primary screen (AID 1113).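 Also: score merges 667 nm fluorescence intensity with signal-to-noise per printed feature.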 As to conditions: small-molecule microarray, higher = more signal.
Assay [17] can be described thus: probe aShh binding to arrayed compounds – biochemical, biotinylated probe, 635/667 nm fluorescence, primary screen (AID 1114).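 Also: probe is biotin-labelled aShh protein from a stem cell growth factor screen; measures binding of labelled protein to compounds printed on the slide; score merges feature fluorescence at 667 nm with signal-to-noise.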 As to conditions: small-molecule microarray, higher = more signal.
Assay [18] in a line: probe aNog binding to arrayed compounds – biochemical, biotinylated probe, 635/667 nm fluorescence, primary screen (AID 1115).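 Also: probe is biotinylated aNog protein used at 0.15 µg/mL for 1 h at 4 C; z-score combines 667 nm fluorescence of each spot with its signal to noise.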 As to conditions: small-molecule microarray, higher = more signal.
For assay [19], the target named is Torsin-1A-interacting protein 1 (Homo sapiens) (UniProt Q5JTV8). As to the kind of experiment: compound microarray binding of lysate hLAP1 – cell lysate, small-molecule microarray, COS7 lysate, 635/667 nm fluorescence, primary screen (AID 1116). The following applies: 635 nm fluorescence, higher = more signal.
The target in assay [20] is Alpha-bungarotoxin (Bungarus multicinctus) (UniProt P60615). Nature of the assay: compounds binding labelled alpha-BTX control protein – biochemical, small-molecule microarray, Alexa647 label, 635/667 nm fluorescence, artefact control for SMM control protein annotation, profiling panel (AID 1117). The following applies: alpha-BTX-A647 binding fluorescence, higher = more signal.

The results in this text go back to PubChem BioAssay.

Active and inactive are the calls of the source.

Sequence of Alpha-bungarotoxin (Bungarus multicinctus) (P60615 whole entry, looked up): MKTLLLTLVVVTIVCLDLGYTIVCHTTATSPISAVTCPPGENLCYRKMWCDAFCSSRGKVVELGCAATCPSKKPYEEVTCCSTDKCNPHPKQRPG
Sequence of Torsin-1A-interacting protein 1 (Homo sapiens) (Q5JTV8 whole entry, looked up): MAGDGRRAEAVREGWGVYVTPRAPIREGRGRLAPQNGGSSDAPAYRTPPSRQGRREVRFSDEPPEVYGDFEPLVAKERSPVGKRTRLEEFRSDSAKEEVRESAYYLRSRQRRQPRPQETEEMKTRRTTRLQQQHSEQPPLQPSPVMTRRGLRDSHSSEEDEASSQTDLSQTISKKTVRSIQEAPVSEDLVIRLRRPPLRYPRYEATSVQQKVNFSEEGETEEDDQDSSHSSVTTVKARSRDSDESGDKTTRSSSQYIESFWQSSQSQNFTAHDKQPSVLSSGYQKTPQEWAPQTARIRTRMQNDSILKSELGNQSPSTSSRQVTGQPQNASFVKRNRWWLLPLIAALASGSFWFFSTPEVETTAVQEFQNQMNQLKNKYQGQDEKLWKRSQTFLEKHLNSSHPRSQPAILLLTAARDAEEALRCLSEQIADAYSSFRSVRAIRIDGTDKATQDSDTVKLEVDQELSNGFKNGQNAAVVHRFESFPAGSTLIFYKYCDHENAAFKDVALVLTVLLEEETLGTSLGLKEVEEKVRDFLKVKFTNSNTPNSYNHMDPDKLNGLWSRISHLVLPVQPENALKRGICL
Sequence of Epidermal growth factor receptor (Homo sapiens) (P00533 whole entry, looked up): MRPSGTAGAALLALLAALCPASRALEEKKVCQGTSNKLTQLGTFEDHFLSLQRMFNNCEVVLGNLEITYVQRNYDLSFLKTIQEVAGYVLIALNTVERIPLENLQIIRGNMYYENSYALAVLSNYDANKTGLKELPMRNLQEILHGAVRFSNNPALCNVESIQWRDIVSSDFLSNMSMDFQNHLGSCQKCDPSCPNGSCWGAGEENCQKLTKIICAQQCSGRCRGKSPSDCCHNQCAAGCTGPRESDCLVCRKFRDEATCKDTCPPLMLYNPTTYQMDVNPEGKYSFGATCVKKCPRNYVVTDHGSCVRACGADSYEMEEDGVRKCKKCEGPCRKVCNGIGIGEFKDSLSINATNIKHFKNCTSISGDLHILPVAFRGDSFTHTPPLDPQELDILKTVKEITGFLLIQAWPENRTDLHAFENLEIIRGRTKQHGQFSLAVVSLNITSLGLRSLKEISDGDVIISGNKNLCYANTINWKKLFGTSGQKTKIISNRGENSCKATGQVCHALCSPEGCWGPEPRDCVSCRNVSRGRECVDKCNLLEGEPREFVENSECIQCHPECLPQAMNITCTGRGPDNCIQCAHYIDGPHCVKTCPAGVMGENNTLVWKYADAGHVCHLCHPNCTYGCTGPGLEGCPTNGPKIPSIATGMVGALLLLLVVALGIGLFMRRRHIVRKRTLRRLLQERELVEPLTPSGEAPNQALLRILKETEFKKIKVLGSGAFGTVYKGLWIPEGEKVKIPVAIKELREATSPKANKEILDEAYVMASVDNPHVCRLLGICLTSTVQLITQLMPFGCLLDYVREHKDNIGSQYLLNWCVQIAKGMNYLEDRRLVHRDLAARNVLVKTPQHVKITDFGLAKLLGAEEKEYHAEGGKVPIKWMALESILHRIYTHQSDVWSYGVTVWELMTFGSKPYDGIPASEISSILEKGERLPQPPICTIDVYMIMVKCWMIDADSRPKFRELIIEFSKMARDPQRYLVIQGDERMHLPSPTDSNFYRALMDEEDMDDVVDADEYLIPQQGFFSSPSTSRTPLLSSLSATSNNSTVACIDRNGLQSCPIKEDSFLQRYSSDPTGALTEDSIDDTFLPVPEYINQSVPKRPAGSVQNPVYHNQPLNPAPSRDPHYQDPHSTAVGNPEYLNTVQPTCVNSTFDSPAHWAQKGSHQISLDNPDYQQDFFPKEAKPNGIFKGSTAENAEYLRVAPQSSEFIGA
Sequence of Fibroblast growth factor 10 (Homo sapiens) (O15520 whole entry, looked up): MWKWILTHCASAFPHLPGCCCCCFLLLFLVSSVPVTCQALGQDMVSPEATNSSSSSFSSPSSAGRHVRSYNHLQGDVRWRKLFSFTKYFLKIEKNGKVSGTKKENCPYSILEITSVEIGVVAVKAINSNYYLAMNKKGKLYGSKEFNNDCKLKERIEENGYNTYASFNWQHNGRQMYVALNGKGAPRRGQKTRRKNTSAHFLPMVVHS
Sequence of Left-right determination factor 2 (Homo sapiens) (O00292 whole entry, looked up): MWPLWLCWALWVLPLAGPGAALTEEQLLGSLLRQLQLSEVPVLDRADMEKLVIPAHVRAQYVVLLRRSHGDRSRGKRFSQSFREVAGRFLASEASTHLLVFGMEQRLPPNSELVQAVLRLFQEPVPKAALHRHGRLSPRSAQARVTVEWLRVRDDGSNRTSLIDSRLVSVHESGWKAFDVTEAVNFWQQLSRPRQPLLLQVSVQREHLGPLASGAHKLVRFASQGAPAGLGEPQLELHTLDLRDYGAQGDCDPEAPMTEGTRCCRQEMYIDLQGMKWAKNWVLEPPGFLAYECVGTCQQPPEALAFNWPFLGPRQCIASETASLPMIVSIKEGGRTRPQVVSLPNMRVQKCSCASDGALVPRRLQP
Sequence of Dickkopf-related protein 1 (Homo sapiens) (O94907 whole entry, looked up): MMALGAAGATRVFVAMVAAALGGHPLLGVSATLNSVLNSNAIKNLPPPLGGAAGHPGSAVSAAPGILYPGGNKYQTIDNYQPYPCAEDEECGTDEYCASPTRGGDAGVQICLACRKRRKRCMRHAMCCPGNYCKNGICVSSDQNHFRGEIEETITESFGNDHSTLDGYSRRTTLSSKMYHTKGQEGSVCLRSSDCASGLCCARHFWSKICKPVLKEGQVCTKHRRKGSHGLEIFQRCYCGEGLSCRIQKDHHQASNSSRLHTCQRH
Sequence of Follistatin-related protein 3 (Homo sapiens) (O95633 whole entry, looked up): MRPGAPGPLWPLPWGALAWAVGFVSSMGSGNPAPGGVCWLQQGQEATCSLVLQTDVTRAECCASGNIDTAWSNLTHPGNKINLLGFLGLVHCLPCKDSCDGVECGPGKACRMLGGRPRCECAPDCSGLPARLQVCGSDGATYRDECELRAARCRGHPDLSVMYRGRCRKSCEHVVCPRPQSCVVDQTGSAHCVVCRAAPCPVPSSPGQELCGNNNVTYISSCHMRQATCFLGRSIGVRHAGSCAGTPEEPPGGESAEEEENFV

As for `O=C1O[C@@H](c2ccccc2)[C@@H](c2ccccc2)N2[C@@H](c3ccc(OCCO)cc3)[C@]3(C(=O)Nc4ccc(C#CC5(O)CCCCCC5)cc43)[C@@H](C(=O)NC[C@H](O)c3ccccc3)[C@H]12`, the composite z-score came out at 1.37 in assay [1]; 0.914 in assay [2]; 0.864 in assay [3]; 1.15 in assay [5]; 1.17 in [6]; 0.244 in assay [7]. Moreover, the composite z-score is 1.25 in assay [8]; 0.382 in assay [9]; 0.42 in assay [10]; 1.24 in assay [11]; 0.497 in assay [13]; 1.97 in assay [14]. In addition, the composite z-score was 0.638 in assay [15]; -0.0877 in assay [16]; 0.172 in assay [17]; 1.21 in assay [18]; 1.94 in [19]; 2.42 in assay [20]. The z-score was -0.828 (inactive) in assay [4] and -2.06 in assay [12].
For `COc1ccc(/C=C/C(=O)c2cccc(OCC(=O)OC(C)(C)C)c2)cc1`, the composite z-score in assay [1] was 0.726; in [2], 0.145; in assay [3], 0.436; in assay [5] it was -0.189; in assay [6] it was 0.483; in [7], -0.693. In addition, the composite z-score is -0.525 in [8]; -0.442 in assay [9]; 0.379 in assay [10]; 0.268 in [11]; -0.606 in [13]; -0.0784 in assay [14]. In addition, the composite z-score in assay [15] was -0.159; in [16], -0.173; in [17], -0.2; in assay [18], -0.5; in assay [19] it was 0.154; in assay [20], 0.45. Also, the results for the z-score in [4] and in [12] were -0.611 (inactive) and 1.33, respectively.
On to `CC(C)C[C@@H]1NC(=O)[C@H]2C[C@@H](C(=O)NCCCC[N+](C)(C)C)[C@@H](c3cccc(OCCO)c3)N2C1=O`, for which the composite z-score in assay [1] was 0.812; in assay [2], 0.0877; in assay [3], -0.409; in [5], 0.756; in assay [6], -0.285; in assay [7], 0.0727. In addition, the composite z-score in assay [8] is 0.965; in assay [9] it was 1.23; in assay [10], -0.125; in assay [11], -1.55; in assay [13], 0.673; in assay [14], -0.144. For the same compound, the composite z-score was 0.75 in [15]; -0.148 in assay [16]; -0.0722 in [17]; 0.327 in assay [18]; 1.19 in assay [19]; -0.491 in assay [20]. In addition, the z-score was -1.02 (inactive) in assay [4] and -1.48 in assay [12].
For `C=CCC(OC(C)=O)[C@@H]1[C@@H](N(Cc2ccc(-c3ccccc3)cc2)C(=O)c2ccc(-c3ccccc3)cc2)c2cc(OCCCO)ccc2N1C(=O)c1ccc(-c2ccccc2)cc1` (stereo not given in full), the composite z-score in assay [1] was -0.104; in [2] it was 0.603; in [3], 0.672; in assay [5], -0.132; in assay [6], -0.0347; in assay [7], -0.137. The composite z-score in [8] was 0.145; in [9], -0.141; in [10], 1.11; in assay [11], -0.172; in [13] it was 0.337; in assay [14] it was 0.681. Also, the composite z-score is 0.92 in assay [15]; -0.11 in assay [16]; -0.324 in assay [17]; 0.347 in assay [18]; 0.315 in assay [19]; 0.459 in assay [20]. Besides, the z-score in assay [4] is -1.34 (inactive); in [12], 0.967.
Turning to `C=CC[C@]1(C(=O)N(C)C)N=C(c2ccc(OCCCO)cc2)O[C@H]1c1ccccc1CN=[N+]=[N-]`, the composite z-score in [1] worked out at 1.27; in [2] it was 1.68; in [3], 1.09; in assay [5], 0.698; in assay [6], 1.32; in [7], 0.0528. Moreover, the composite z-score in assay [8] stood at 0.513; in assay [9], 0.328; in assay [10], 1.43; in assay [11] it was 0.923; in [13] it was 0.447; in assay [14] it was 2.17. Further, the composite z-score was 1.17 in assay [15]; 0.0324 in assay [16]; -0.174 in assay [17]; 1.24 in assay [18]; 1.92 in assay [19]; 1.58 in [20]. The figures for the z-score in [4] and in [12] were -0.0363 (inactive) and -2.44, respectively.
Regarding `CC(C)(C)OC(=O)CC[C@]1(C(=O)NCc2ccccc2)COC(c2ccc(OCCCO)cc2)=N1`, the composite z-score in [1] is 1.31; in assay [2], 1.07; in assay [3] it was 1.21; in assay [5] it was 0.361; in assay [6], 0.319; in assay [7], -0.716. For the same compound, the composite z-score in [8] is -0.334; in [9], -1.17; in [10], 0.469; in assay [11], 0.326; in assay [13], -0.632; in assay [14], 0.98. Further, the composite z-score in assay [15] was 1.11; in assay [16], -0.001; in assay [17], -0.138; in [18], 1.31; in assay [19] it was 2.07; in assay [20], 2.47. Moreover, the figures for the z-score in assay [4] and in assay [12] were -0.264 (inactive) and -0.605, respectively.
